This passage reports binding signal results from article PMC7862700, “An all-to-all approach to the identification of sequence-specific readers for epigenetic DNA modifications on cytosine”.

What all share (assay): DAPPL (digital affinity profiling via proximity ligation, sequencing); 10 mM Tris-HCl pH 7.5, 50 mM NaCl, 1 mM DTT, 4% glycerol, room temperature, 30 min; GST-TFs on glutathione beads, 16-mer random dsDNA library, 0.1% formaldehyde crosslink after washing; high values mean tight binding
In one assay the target is T1, FEV (Homo sapiens, UniProt Q99581 1-238).
T1 sequence: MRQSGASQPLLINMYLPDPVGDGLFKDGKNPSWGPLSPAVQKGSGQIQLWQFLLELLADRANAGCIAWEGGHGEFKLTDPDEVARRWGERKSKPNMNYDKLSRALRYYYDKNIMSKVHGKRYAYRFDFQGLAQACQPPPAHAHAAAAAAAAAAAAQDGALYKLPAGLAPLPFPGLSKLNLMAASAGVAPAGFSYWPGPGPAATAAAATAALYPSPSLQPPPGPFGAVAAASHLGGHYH
Conditions: protein: recombinant; tags: N-terminal GST; dsDNA, one strand shown. In outline:
(§1)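 A tag-only sample was pooled with DNA-barcoded human transcription factors that had been expressed in yeast as GST fusions and captured on glutathione beads. The pools were incubated for 30 min at room temperature with 200 nmole of a random double-stranded 16-mer DNA library in Tris/NaCl/DTT/glycerol buffer, then washed, crosslinked with 0.1% formaldehyde, proximity-ligated (BsaI/T4 ligase, 1 h, 37 °C), PCR-amplified and sequenced on an Illumina NextSeq500. Binding signal is each hexamer's read frequency for a factor divided by its frequency for the tag-only sample.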

The target in a further assay is ETV5 (Homo sapiens, UniProt P41161 1-510). Particulars: protein: recombinant; tags: N-terminal GST; dsDNA, one strand shown. Summed up:
as §1

Another assay has as its target HSF1 (Homo sapiens, UniProt Q00613 1-529). Particulars: protein: recombinant; tags: N-terminal GST; chain copies: 3; dsDNA, one strand shown. Summed up:
as §1

A further assay concerns the target T2, SPIC (Homo sapiens, UniProt Q8N5J4 1-248).
T2 sequence: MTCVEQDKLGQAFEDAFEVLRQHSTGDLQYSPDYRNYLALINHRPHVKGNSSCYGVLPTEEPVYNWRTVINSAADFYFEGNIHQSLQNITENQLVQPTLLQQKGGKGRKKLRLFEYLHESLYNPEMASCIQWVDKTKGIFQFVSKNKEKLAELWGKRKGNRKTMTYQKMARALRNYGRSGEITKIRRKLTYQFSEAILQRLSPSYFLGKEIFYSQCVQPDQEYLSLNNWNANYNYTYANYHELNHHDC
Conditions: protein: recombinant; tags: N-terminal GST; dsDNA, one strand shown. In outline: as §1

The target of a further assay is ELF4 (Homo sapiens, UniProt Q99607 1-663). Conditions: protein: recombinant; tags: N-terminal GST; dsDNA, one strand shown. Summed up:
as §1

The next assay has as its target T3, ELK4 (Homo sapiens, UniProt P28324-2 1-405).
T3 sequence: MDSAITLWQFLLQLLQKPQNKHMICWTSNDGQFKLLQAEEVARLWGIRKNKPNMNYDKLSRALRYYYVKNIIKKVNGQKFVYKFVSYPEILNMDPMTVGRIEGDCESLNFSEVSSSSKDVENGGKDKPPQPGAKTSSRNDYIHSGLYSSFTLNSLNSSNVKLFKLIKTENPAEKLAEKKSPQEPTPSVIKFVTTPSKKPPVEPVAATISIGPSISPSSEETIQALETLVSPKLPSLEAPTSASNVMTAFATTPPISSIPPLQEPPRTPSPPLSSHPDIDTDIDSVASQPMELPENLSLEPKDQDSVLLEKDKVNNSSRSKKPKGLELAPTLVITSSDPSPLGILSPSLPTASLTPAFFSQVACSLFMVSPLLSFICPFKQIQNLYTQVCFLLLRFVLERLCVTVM
Conditions: protein: recombinant; tags: N-terminal GST; dsDNA, one strand shown. In outline: as §1

Another assay deals with T4, ETV2 (Homo sapiens, UniProt O00321 1-342).
T4 sequence: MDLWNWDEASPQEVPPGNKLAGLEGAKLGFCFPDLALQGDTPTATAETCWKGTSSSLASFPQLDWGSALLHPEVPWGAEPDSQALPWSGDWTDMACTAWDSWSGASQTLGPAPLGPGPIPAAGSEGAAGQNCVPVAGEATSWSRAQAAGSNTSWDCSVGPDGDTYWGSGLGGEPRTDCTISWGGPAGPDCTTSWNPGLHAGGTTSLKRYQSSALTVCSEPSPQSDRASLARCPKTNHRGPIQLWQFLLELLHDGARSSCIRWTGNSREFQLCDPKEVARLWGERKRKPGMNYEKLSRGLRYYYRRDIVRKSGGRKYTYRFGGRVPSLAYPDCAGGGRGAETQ
Conditions: protein: recombinant; tags: N-terminal GST; dsDNA, one strand shown. Summed up: as §1

For the next assay, the target named is T5, ELF3 (Homo sapiens, UniProt P78545 1-371).
T5 sequence: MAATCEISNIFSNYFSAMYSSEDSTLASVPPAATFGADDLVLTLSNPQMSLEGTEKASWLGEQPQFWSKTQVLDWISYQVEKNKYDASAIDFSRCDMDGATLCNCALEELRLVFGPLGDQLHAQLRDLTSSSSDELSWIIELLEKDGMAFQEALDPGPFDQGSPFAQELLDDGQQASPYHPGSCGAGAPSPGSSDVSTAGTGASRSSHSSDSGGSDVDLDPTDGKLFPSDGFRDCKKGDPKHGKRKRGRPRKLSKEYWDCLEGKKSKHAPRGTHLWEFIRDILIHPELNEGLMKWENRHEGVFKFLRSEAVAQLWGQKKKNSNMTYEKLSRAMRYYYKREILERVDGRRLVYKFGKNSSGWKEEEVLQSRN
Particulars: protein: recombinant; tags: N-terminal GST; dsDNA, one strand shown. In outline:
as §1

A further assay has as its target CRX (Homo sapiens, UniProt O43186 1-299). Conditions: protein: recombinant; tags: N-terminal GST; dsDNA, one strand shown. Summed up:
as §1

In a further assay the target is ETV1 (Homo sapiens, UniProt P50549 1-477). Particulars: protein: recombinant; tags: N-terminal GST; dsDNA, one strand shown. In outline:
as §1

For another assay, the target named is T6, ERF (Homo sapiens, UniProt P50548 1-548).
T6 sequence: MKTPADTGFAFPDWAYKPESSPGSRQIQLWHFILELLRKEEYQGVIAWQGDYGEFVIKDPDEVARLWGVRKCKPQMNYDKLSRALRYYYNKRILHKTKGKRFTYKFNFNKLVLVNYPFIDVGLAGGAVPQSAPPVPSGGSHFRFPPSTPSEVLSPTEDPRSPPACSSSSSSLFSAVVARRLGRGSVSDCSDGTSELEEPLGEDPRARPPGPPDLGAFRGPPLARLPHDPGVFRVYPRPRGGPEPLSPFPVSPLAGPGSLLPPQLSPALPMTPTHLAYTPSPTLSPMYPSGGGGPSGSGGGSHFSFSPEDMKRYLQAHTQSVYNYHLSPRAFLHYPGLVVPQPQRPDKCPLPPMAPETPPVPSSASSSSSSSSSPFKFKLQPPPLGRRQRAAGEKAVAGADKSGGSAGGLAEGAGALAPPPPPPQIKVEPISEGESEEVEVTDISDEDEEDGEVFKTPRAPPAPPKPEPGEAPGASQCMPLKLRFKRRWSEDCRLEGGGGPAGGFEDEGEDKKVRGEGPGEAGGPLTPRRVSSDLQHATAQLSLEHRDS
Conditions: protein: recombinant; tags: N-terminal GST; dsDNA, one strand shown. Summed up:
as §1

The next assay deals with T7, ETV3L (Homo sapiens, UniProt Q6ZN32 1-361).
T7 sequence: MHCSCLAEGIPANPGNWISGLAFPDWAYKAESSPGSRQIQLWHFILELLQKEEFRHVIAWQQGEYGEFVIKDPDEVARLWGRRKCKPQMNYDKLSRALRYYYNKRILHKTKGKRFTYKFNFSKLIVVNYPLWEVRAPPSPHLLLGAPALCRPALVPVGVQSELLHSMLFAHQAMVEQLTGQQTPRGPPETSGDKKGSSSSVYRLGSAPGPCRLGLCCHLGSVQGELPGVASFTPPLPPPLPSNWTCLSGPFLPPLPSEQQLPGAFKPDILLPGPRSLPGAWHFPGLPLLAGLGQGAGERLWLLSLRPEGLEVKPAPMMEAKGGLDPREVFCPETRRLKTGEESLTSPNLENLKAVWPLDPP
Particulars: protein: recombinant; tags: N-terminal GST; dsDNA, one strand shown. In outline:
as §1

The target in a further assay is T8, ETS2 (Homo sapiens, UniProt P15036 1-469).
T8 sequence: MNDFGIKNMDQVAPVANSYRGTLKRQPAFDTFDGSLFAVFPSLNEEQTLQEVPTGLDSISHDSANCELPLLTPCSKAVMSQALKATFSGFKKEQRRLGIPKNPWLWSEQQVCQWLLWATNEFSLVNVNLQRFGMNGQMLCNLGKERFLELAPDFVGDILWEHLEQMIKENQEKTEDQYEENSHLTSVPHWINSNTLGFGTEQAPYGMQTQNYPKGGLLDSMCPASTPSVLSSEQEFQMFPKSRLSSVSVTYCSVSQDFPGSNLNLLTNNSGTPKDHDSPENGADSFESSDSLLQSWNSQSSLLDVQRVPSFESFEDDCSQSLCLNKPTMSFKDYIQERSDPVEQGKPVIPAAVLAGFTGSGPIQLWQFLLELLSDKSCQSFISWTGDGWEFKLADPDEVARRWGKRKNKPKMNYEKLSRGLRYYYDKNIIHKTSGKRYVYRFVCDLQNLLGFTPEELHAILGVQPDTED
Particulars: protein: recombinant; tags: N-terminal GST; dsDNA, one strand shown. In outline: as §1

A further assay concerns the target T9, SPDEF (Homo sapiens, UniProt O95238 1-335).
T9 sequence: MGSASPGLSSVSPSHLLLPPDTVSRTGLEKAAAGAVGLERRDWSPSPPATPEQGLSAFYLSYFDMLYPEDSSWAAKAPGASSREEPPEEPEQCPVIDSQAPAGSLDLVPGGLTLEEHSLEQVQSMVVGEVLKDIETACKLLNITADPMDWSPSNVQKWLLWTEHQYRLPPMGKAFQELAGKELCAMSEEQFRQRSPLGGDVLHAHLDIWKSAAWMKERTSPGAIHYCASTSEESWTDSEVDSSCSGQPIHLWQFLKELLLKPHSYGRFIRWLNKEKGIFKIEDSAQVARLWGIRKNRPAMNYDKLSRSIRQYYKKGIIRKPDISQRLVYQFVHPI
Conditions: protein: recombinant; tags: N-terminal GST; dsDNA, one strand shown. Summed up:
as §1

The next assay has as its target T10, ETV7 (Homo sapiens, UniProt Q9Y603 1-341).
T10 sequence: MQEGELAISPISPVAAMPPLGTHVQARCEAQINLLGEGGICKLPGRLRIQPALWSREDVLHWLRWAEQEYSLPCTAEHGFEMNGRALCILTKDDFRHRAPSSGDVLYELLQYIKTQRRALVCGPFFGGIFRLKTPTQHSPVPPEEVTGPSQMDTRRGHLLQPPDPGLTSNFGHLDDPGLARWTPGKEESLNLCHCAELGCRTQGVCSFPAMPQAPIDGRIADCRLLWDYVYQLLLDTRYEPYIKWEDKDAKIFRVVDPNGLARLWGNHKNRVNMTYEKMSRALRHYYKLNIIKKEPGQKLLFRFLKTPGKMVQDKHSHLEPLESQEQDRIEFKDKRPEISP
Particulars: protein: recombinant; tags: N-terminal GST; dsDNA, one strand shown. In outline: as §1

A further assay addresses T11, ELF5 (Homo sapiens, UniProt Q9UKW6-2 1-255).
T11 sequence: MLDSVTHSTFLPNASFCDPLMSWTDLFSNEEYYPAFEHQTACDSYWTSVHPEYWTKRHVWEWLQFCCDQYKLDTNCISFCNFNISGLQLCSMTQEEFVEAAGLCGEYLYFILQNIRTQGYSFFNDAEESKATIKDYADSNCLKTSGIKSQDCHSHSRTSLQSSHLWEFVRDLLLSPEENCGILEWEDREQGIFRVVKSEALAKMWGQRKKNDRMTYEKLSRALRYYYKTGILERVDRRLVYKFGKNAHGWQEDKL
Conditions: protein: recombinant; tags: N-terminal GST; dsDNA, one strand shown. Summed up: as §1

Another assay has as its target T12, ETV3 (Homo sapiens, UniProt P41162-2 1-143).
T12 sequence: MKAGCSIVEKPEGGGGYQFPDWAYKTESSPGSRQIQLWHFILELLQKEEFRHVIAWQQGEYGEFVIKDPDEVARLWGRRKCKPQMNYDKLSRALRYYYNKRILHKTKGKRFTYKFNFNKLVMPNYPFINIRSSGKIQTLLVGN
Particulars: protein: recombinant; tags: N-terminal GST; dsDNA, one strand shown. In outline: as §1

Another assay has as its target ETV6 (Homo sapiens, UniProt P41212 1-452). Particulars: protein: recombinant; tags: N-terminal GST; dsDNA, one strand shown. In outline: as §1

ETV1, sequence (P50549 whole entry): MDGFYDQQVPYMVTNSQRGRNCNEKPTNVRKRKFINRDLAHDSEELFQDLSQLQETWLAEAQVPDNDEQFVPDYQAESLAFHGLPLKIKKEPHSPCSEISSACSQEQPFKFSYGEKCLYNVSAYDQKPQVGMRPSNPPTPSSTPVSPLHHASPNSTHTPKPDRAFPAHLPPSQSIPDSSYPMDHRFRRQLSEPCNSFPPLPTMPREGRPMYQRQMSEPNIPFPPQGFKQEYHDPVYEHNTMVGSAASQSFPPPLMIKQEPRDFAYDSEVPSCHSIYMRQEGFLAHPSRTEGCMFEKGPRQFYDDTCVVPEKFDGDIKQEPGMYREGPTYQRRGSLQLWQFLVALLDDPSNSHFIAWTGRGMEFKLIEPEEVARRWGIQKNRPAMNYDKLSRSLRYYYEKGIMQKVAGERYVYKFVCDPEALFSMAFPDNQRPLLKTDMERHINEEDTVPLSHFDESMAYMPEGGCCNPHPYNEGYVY
ETV5, sequence (P41161 whole entry): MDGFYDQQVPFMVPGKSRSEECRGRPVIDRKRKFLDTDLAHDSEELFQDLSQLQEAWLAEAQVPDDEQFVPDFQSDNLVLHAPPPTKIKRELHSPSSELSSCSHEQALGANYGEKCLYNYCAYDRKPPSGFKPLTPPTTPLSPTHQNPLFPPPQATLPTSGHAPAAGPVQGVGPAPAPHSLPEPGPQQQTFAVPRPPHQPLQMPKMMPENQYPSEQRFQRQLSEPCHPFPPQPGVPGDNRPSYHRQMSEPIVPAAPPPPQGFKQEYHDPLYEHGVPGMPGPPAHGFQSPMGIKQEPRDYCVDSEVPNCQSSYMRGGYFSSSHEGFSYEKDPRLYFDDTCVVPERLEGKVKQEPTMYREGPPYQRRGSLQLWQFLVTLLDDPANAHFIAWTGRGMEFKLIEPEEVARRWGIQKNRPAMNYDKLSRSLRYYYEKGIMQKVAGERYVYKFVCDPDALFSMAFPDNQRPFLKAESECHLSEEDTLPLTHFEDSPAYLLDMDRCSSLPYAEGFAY
ETV6, sequence (P41212 whole entry): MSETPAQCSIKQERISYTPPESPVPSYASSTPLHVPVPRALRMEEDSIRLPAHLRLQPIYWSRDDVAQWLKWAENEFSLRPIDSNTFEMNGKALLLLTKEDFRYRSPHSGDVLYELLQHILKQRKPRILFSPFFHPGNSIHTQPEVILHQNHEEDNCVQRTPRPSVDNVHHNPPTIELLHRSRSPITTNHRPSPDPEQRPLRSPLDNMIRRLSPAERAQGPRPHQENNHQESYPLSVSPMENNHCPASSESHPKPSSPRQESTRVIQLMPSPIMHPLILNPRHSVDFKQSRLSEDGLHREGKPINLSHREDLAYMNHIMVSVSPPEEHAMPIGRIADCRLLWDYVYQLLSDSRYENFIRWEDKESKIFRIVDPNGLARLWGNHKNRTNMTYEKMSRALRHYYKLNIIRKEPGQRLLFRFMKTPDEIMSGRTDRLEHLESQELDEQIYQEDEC
HSF1, sequence (Q00613 whole entry): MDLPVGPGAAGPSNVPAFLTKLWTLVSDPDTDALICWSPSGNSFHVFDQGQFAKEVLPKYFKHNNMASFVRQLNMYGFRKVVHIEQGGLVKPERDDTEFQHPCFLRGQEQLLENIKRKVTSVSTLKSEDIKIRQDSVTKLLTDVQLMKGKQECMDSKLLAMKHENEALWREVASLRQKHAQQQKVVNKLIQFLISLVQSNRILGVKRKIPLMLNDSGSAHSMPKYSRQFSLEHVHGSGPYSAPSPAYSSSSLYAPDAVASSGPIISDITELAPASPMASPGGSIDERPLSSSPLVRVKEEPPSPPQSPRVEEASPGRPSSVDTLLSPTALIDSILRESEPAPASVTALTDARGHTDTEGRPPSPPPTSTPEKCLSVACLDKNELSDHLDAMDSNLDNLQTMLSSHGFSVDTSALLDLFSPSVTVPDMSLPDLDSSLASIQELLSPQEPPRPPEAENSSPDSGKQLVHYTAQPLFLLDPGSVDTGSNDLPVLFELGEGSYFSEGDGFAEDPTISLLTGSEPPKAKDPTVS
ELF4, sequence (Q99607 whole entry): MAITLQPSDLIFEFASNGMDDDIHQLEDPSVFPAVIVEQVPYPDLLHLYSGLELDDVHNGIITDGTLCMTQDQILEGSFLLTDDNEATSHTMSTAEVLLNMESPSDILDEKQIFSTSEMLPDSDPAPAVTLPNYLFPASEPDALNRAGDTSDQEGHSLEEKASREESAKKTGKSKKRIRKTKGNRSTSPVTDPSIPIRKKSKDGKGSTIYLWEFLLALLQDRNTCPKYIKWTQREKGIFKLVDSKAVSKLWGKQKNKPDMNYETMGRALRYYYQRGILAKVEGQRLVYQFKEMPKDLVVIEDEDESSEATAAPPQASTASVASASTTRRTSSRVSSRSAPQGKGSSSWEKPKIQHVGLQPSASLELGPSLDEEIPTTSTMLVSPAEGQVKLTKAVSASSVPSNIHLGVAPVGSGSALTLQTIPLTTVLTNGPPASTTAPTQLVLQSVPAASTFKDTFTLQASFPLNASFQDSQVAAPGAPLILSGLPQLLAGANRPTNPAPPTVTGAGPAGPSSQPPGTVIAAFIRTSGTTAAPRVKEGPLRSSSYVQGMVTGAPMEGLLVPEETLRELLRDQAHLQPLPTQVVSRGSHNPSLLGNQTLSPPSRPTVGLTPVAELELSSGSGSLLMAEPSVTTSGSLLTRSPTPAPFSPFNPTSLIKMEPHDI
CRX, sequence (O43186 whole entry): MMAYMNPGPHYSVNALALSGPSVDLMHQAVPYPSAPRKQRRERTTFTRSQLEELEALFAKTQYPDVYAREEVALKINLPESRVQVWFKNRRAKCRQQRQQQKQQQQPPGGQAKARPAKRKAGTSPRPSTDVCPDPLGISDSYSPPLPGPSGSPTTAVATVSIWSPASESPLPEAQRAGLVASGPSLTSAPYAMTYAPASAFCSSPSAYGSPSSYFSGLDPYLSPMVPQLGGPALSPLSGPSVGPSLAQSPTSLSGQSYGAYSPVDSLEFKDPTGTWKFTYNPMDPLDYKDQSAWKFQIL

For the sequence CTCTTT, the binding signal in the assay with FEV was 1.47 fold enrichment (6-mer frequency, TF over GST control); with ETV5, 1.42 fold enrichment (6-mer frequency, TF over GST control); with HSF1, 1.4 fold enrichment (6-mer frequency, TF over GST control); in the assay with SPIC, 1.35 fold enrichment (6-mer frequency, TF over GST control); in the assay with ELF4 it was 1.44 fold enrichment (6-mer frequency, TF over GST control); with ELK4, 1.31 fold enrichment (6-mer frequency, TF over GST control). Further, the binding signal with ETV2 is 1.58 fold enrichment (6-mer frequency, TF over GST control); with ELF3, 1.4 fold enrichment (6-mer frequency, TF over GST control); with CRX, 1.53 fold enrichment (6-mer frequency, TF over GST control); with ETV1, 1.44 fold enrichment (6-mer frequency, TF over GST control); with ERF, 1.39 fold enrichment (6-mer frequency, TF over GST control); with ETV3L, 1.53 fold enrichment (6-mer frequency, TF over GST control). Further, the binding signal is 1.41 fold enrichment (6-mer frequency, TF over GST control) in the assay with ETS2; 1.53 fold enrichment (6-mer frequency, TF over GST control) in the assay with SPDEF; 1.5 fold enrichment (6-mer frequency, TF over GST control) in the assay with ETV7; 1.42 fold enrichment (6-mer frequency, TF over GST control) with ELF5; 1.53 fold enrichment (6-mer frequency, TF over GST control) in the assay with ETV3; 1.4 fold enrichment (6-mer frequency, TF over GST control) with ETV6.
